# Test results published in PubChem BioAssay.
# Where “and” joins values, the source holds several entries; their conditions need not be identical. Identical values can stand only once. Records with an inconclusive call do not appear. For some of these results: Potency and affinity values are given separately. More than one record can exist for a structure, and the calls need not agree. Calls of active or inactive are those of the source.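 How the source made its calls, unless noted: active means at least 20% inhibition of 6-phosphogluconate dehydrogenase activity; inactive means the rest.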
# What was measured:
# [1] = polyglutamine-triggered caspase-3 activation inhibitors, cell-based (AID 1583); details: polyglutamine-induced caspase-3 activation, cell assay; stronger effect = higher value;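 tested at 10 µM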
# [2] = suppressors of polyQ aggregation in yeast, 75Q-TubU reporter (AID 1593); details: Yeast 75Q polyglutamine aggregation reporter
# [3] = rescue of polyQ-huntingtin neuronal dysfunction in worms, whole organism, C. elegans mechanosensory neurons, N-terminal huntingtin (AID 1599); details: touch response, stronger effect = higher value
# [4] = inhibitors of mitochondrial cytochrome c release, biochemical, purified mitochondria (AID 1603); details: stronger effect = lower value;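 further: mouse liver mitochondria challenged with calcium chloride; signal normalized to the plate average as 100%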
# [5] = inhibitors of polyQ protein aggregation (AID 1604); details: polyglutamine-induced protein aggregation inhibition assay; stronger effect = higher value; tested at 2.5 µM
# [6] = enhancers of glutamate uptake in motor neurons, MN-1 cell line (AID 1612); details: MN-1 motor neuron cells, stronger effect = higher value;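 further: tested at 1 µM final; 0% = mean of DMSO vehicle wells on each plate; positive means more glutamate uptake than control and negative means less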
# [7] = suppressors of polyglutamine aggregation in yeast, 75Q-TubH (AID 1616); details: S. cerevisiae 75Q-TubH polyglutamine aggregation suppression; stronger effect = higher value
# [8] = molecular target: 6-phosphogluconate dehydrogenase, decarboxylating (Homo sapiens) (UniProt P52209); assay: 6PGD enzyme inhibitors, primary screen, biochemical, human, recombinant enzyme, NADPH absorbance (AID 1159550); details: recombinant 6PGD, NADPH absorbance 341 nm; at 10 µM; stronger effect = higher value
# [9] = differential killing of epithelial or mesenchymal cells, primary screen, imaging, PC-3E GFP, TEM4-18 mCherry, co-culture (AID 1345086;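 active means compounds killing one labelled cell type while sparing the other, by normalised counts and ratio limits, not self-fluorescent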;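 on all read-outs here: cells exposed to compound for 72 h before imaging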;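 on red/green cell ratio (normalised): normalised mesenchymal count divided by normalised epithelial count so high means epithelial killing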); details: imaging cell counts, at 1 µM; for red/green cell ratio (normalised): actives lie on both sides, counts scaled to control wells, 1 = unselective
# [10] = molecular target: Mitogen-activated protein kinase 7 (Homo sapiens) (UniProt Q13164); assay: ERK5 transactivation activators in reporter cells, primary screen, cell-based, HTS (AID 1508626;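 active means luciferase signal above three times the same-plate solvent-only control wells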;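 further: luciferase driven by Gal4-ERK5 fusion binding five Gal4 sites before minimal TATA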); details: HeLa Gal4-ERK5 transactivation, 18 h, at 5 µM, stronger effect = higher value
# [11] = liver-stage malaria parasite growth inhibition, primary screen, cell-based, HepG2, luciferase luminescence, HepG2 viability (AID 624349; in the data active means parasite load remaining mostly below about 12%, no sharp cut-off; inactive means mostly above about 10%;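 further: 100% = mean of DMSO negative control wells on the same plate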); details: P. berghei liver stage in HepG2, luciferase luminescence, concentration not given here; parasite load remaining: stronger effect = lower value; viability: measured here: HepG2 viability without parasites
# [12] = JHH-DIPG-1 glioma cell viability, MIPE5.0 library, CellTiter-Glo luminescence, qHTS (AID 1347067; cut-off not given, nearly all actives have AC50 up to about 26 µM;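 further: cells exposed to compound for 48 hours before readout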); details: JHH-DIPG-1 glioma viability, CellTiter-Glo ATP luminescence
# [13] = sensitizers of A549 cells to miR-34 induction, primary screen, imaging, A549 dox-inducible miR-34, nuclei and caspase counts (AID 1347080;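 active means compounds whose cell count with miR-34 switched on is under 0.7 times the count with it off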); details: A549 miR-34 inducible, Hoechst nuclei count, 48 h
# [14] = viability rescue of complex I mutant cybrids, primary screen, cell-based, galactose medium, ATP luminescence (AID 1645843;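 active means z-score of at least 1.8 in each of two replicates, scored against plate mean and spread of sample wells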;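 further: positive z means more ATP and so rescue of galactose-driven cybrid death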); details: complex I mutant cybrid cells, 72 h, stronger effect = higher value
# [15] = growth inhibition of DIPG glioma cells, dose response, cell-based, SU-DIPG-XIII, MIPE4.0, CellTiter-Glo, qHTS (AID 1347061; cut-off not given, nearly all actives have AC50 up to about 37 µM;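 further: cells exposed to compound for 48 hours before readout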); details: SU-DIPG-XIII viability, CellTiter-Glo ATP luminescence
# [16] = growth inhibition of DIPG glioma cells, dose response, cell-based, JHH-DIPG-1, MIPE4.0, CellTiter-Glo, qHTS (AID 1347062; cut-off not given, nearly all actives have AC50 up to about 27 µM); details: JHH-DIPG-1 viability, CellTiter-Glo ATP luminescence
# [17] = growth inhibition of DIPG glioma cells, dose response, cell-based, SU-DIPG-IV, MIPE4.0, CellTiter-Glo, qHTS (AID 1347063; cut-off not given, nearly all actives have AC50 up to about 30 µM;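 further: compound exposure lasted 48 hours before the viability readout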); details: SU-DIPG-IV viability, CellTiter-Glo ATP luminescence
# [18] = survival rescue of mitochondrial mutant cells in low glucose, primary screen, MELAS cybrids, Rieske KO mouse fibroblasts, CellTiter-Glo (AID 1508586;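 active means mean z-score across replicates of 1.96 or higher in either the MELAS or the Rieske mutant cell line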;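 further: z relative to plate mean and SD of compound and empty wells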)
# [19] = measured here: epithelial PC-3E GFP cell survival
# [20] = measured here: mesenchymal TEM4-18 mCherry cell survival
# Chain of 6-phosphogluconate dehydrogenase, decarboxylating (Homo sapiens) (P52209 whole entry, looked up): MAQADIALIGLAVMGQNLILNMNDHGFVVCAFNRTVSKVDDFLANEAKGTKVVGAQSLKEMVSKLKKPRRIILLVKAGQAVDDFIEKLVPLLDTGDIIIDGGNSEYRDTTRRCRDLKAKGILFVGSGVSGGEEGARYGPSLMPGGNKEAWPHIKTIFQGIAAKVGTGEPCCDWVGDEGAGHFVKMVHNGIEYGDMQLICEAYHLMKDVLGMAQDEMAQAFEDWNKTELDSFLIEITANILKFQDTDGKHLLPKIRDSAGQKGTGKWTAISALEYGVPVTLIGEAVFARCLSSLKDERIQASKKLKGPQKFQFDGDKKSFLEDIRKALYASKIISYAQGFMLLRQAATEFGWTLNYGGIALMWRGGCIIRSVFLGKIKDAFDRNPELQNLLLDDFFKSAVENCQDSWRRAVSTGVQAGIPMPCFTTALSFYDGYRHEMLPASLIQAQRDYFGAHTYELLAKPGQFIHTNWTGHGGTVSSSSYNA
# Chain of Mitogen-activated protein kinase 7 (Homo sapiens) (Q13164 whole entry, looked up, the tested form may be a part): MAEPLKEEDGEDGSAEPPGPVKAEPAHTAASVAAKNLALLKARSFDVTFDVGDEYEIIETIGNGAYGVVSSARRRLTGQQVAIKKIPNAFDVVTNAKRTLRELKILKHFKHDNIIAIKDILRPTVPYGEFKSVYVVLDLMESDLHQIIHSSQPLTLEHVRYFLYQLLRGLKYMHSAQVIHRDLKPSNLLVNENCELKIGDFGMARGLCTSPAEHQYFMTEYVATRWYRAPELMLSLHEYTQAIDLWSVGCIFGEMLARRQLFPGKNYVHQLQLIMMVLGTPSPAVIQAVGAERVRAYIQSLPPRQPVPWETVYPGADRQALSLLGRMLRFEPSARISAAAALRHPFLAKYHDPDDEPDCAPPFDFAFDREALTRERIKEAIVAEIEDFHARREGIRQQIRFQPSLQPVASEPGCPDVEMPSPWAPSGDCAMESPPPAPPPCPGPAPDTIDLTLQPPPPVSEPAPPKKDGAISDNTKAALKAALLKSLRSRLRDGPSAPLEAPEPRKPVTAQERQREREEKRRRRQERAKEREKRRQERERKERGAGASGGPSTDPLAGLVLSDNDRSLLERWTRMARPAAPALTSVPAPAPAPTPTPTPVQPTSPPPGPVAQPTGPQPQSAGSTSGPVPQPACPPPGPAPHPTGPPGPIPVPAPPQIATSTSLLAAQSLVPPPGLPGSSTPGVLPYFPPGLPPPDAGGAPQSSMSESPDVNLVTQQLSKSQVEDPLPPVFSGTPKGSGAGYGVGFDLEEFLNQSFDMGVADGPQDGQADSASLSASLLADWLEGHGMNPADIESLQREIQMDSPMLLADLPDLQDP
structure (smiles),measurement,setting,value
COc1c(OC)c2occc2c2oc(=O)ccc12,inhibition,[1],-21%
same,score,[2],0.45
same,rescue above control,[3],5.04
same,cytochrome c release ratio,[4],1
same,inhibition of aggregation,[5],42.9%
same,glutamate uptake change,[6],-3.15%
same,aggregation suppression score,[7],0.328
same,inhibition,[8],-3.21% (inactive)
same,red/green cell ratio (normalised),[9],0.97 (inactive)
same,normalised cell number,[9]; [19],1.12
same,normalised cell number,[9]; [20],1.08
same,luciferase signal,[10],28 AU (inactive)
C[C@@]12C(=O)OC(=O)[C@]1(C)[C@H]1CC[C@@H]2O1,parasite load remaining,[11],-0.2% (inactive)
same,viability,[11],9.1%
same,inhibition,[8],-26.6% (inactive)
same,AC50,[12],2350 nM (active)
same,fold change,"[13]; stronger effect = lower value, cell number ratio, induced over uninduced",0.592 (active) and 1.01 (inactive)
same,fold change,[13]; measured here: relative caspase fold change +Dox/-Dox,2.6 and 1.41
same,cell count,"[13]; measured here: total cells with miR-34 induction, stronger effect = lower value",223 and 535
same,cell count,[13]; measured here: total cells without miR-34 induction,376 and 530
same,luciferase signal,[10],52 AU (inactive)
same,z-score,[14],-0.755 (inactive)
O=c1c(-c2ccc(O)cc2)coc2cc(O)ccc12,inhibition,[1],-30.4%
same,score,[2],1
same,rescue above control,[3],2.42
same,cytochrome c release ratio,[4],0.87
same,inhibition of aggregation,[5],27.9%
same,glutamate uptake change,[6],12%
same,aggregation suppression score,[7],1.43
same,parasite load remaining,[11],225% (inactive)
same,viability,[11],94.2%
same,inhibition,[8],6.36% (inactive)
same,outcome,[15],inactive
same,outcome,[16],inactive
same,outcome,[17],inactive
same,outcome,[12],inactive
same,z-score,"[18]; MELAS cybrid survival, CellTiter-Glo 48 h, stronger effect = higher value",-0.189 (inactive)
same,z-score,"[18]; Rieske KO mouse fibroblast survival, CellTiter-Glo 72 h",-0.724
same,luciferase signal,[10],120 AU (inactive)
same,z-score,[14],0.775 (inactive) and 0.485 (inactive)
O=C1C=CC(=C(c2ccc(O)cc2)c2ccc(O)cc2)C=C1,inhibition,[1],28.5%
same,score,[2],1.1
same,rescue above control,[3],-3.26
same,cytochrome c release ratio,[4],1.26
same,inhibition of aggregation,[5],83.1%
same,glutamate uptake change,[6],-0.24%
same,aggregation suppression score,[7],1.13
same,inhibition,[8],7.03% (inactive)
same,red/green cell ratio (normalised),[9],0.79 (inactive)
same,normalised cell number,[9]; [19],1.03
same,normalised cell number,[9]; [20],0.82
same,luciferase signal,[10],148 AU (inactive)
C=NC(C(=O)NC1C(=O)N2C1SC(C)(C)C2C(=O)O)c1ccccc1 (centres undefined),inhibition,[1],15.2%
same,score,[2],0.85
same,rescue above control,[3],-2.5
same,cytochrome c release ratio,[4],0.48
same,inhibition of aggregation,[5],82%
same,glutamate uptake change,[6],4.77%
same,aggregation suppression score,[7],0.649
same,parasite load remaining,[11],130% (inactive)
same,viability,[11],74.4%
same,inhibition,[8],-2.44% (inactive)
same,red/green cell ratio (normalised),[9],1.12 (inactive)
same,normalised cell number,[9]; [19],0.88
same,normalised cell number,[9]; [20],0.99
O=C(O)c1cc(=O)c2cccc(O)c2[nH]1,inhibition,[1],-21.7%
same,score,[2],0.98
same,rescue above control,[3],-4.01
same,cytochrome c release ratio,[4],1.01
same,inhibition of aggregation,[5],57.7%
same,glutamate uptake change,[6],9.13%
same,aggregation suppression score,[7],1.12
same,parasite load remaining,[11],174% (inactive)
same,viability,[11],71.4%
same,inhibition,[8],4.89% (inactive)
same,red/green cell ratio (normalised),[9],1.29 (inactive)
same,normalised cell number,[9]; [19],0.88
same,normalised cell number,[9]; [20],1.13
same,luciferase signal,[10],100 AU (inactive)
